Only some compounds are listed: those with a hit (about 1.8% of all), similar ones and a draw of the others.
p53ts 32C tox – cytotoxicity in p53ts cells at permissive temperature; H1299-p53A138V at 32C, ATP luminescence viability, 24 h; Potency, µM (highest dose often 46.1 µM), for the others: at the highest dose activity change, negative = cytotoxicity, most hits filed as cytotoxic; 130,000 compounds, 0.93% hits;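 note: 0% = DMSO and -100% = full killing by reference compound; nearly all actives have a fitted effect of over 55% in size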
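H1299-p53 A138V cells (temperature-sensitive p53) exposed 24 h to up to 46 uM compound at 32C, where p53 is wild-type in conformation. Viability read as ATP luminescence and normalised to DMSO and 100 uM tamoxifen. AC50 fitted with the Hill equation.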
Imprint erasure – inducers of genomic imprint erasure in mouse ES cells. Potency, µM (doses to about 60.7 µM), for inactives: top-dose activity change, positive = activation, hits mostly activators. 110,000 compounds, 0.02% hits. mouse ES Peg3-LacZ reporter, beta-gal luminescence, 40 h
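Gelatin-coated wells received 300 freshly trypsinized female ES cells with a Peg3LacZ-Neo reporter on the maternal allele, then incubated 40 hours at 37C. BetaGlo was added for 5 minutes at room temperature before a single luminescence read.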
IkB signaling – IkB pathway inhibition in ABC-DLBCL cells; ABC-DLBCL IkBa-CBG/CBR dual luciferase ratio, 4 h; response scale: scaled: untreated 0%, proteasome inhibitor 100%; Potency, µM (doses to about 57.1 µM), for the others: top-dose IkBa stabilization activation; 110,000 compounds, 0.04% hits; AID 445; active = well fitted curve in the direction sought with a large enough effect in the signal ratio, not every such curve was filed as active; inconclusive = small, poorly fitted or top-dose-only effect, or a change in a side signal; the % refers to the signal ratio;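 note: the direction sought is a rising ratio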
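In this assay, an IκBα–CBG68 fusion accumulates when IKK-driven degradation is blocked; native CBR normalizes for cell number. OCI-Ly3 cells were treated 4 h with compound and doxycycline, then green and red light read after Chroma-Glo addition.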
p53ts 39C kill – p53ts cell cytotoxicity, nonpermissive temperature; 130,000 compounds, 1.5% hits; H1299-p53A138V viability at 39C, ATP luminescence, 24 h; Potency, µM (top dose mostly 46.1 µM), for inactives: at the top dose activity change, negative = cell killing, usual class: cytotoxic; note: % is set by controls: 0 for no effect and ±100 for the full control effect; nearly all actives have a fitted effect of over 55% in size
The depositor's hits bear a star; ! = not confirmed by another sample; [ ] = another dose, or the depositor's remark. Unless noted, calls come from the whole dose curve; as a rule, active = well fitted curve in the direction sought with a large enough effect; inconclusive = small, poorly fitted or top-dose-only effect, or another doubt; inactive = no such curve, though single readings can be large; an effect the other way counts as inactive or inconclusive. Potency is the fitted concentration of half-maximal effect.

CCc1ccc2nc(N3CCC(C(=O)NCCC(C)C)CC3)sc2c1 was read as p53ts 32C tox inconclusive, Imprint erasure -13%[10.9 µM], IkB signaling inconclusive and p53ts 39C kill 16µM*.
Screening COC(=O)NC(c1cccc(C)c1)[C@]1(C(C)=O)CCOC1=O (stereo partly drawn) returned p53ts 32C tox 4%[9.22 µM] and p53ts 39C kill 13%[9.22 µM].
`COc1ccccc1-c1nc(NCCc2cnc[nH]2)c2ccccc2n1` gave p53ts 32C tox 1%, Imprint erasure inconclusive, IkB signaling -6%[11.4 µM] and p53ts 39C kill -10%.
`Cc1sc2ncnc(SCc3ccco3)c2c1C` gave p53ts 32C tox 3%, Imprint erasure -8%, IkB signaling inconclusive and p53ts 39C kill 5%.
For O=C(Nc1ccc2c(c1)nc1n2CCSC1)c1ccco1 the results were p53ts 32C tox 2µM*, Imprint erasure -46%, IkB signaling inconclusive and p53ts 39C kill 3.2µM*.
For C[C@@]12CCC(=O)C=C1CC[C@@H]1[C@@H]2[C@H](O)C[C@]2(C)[C@@H]1CC[C@]2(O)C(=O)CO the results were Imprint erasure -12%[16.8 µM] and IkB signaling 0.079µM*!.
For O=C(Nc1ccc2nc(SCC(=O)N3CCc4ccccc43)sc2c1)c1ccc(F)cc1 the results were p53ts 32C tox -18%, Imprint erasure -21%[10.9 µM], IkB signaling -3% and p53ts 39C kill 13µM*.
For CC(C)Sc1ncc(Cl)c(C(=O)Nc2c(C(=O)Nc3ccccc3)oc3ccccc23)n1 the results were p53ts 32C tox 17%, Imprint erasure 8%[10.9 µM], IkB signaling 1% and p53ts 39C kill -15%.
COc1cc2ccccc2cc1C(=O)Nc1ccc2oc(-c3ccc(Cl)cc3)nc2c1 was read as p53ts 32C tox -14%, Imprint erasure 21%[10.9 µM], IkB signaling 0% and p53ts 39C kill 7.9µM*.
Screening CCc1cccc(NC(=O)Cn2c(=O)n(CCC(=O)NCc3ccccc3Cl)c(=O)c3sccc32)c1 returned p53ts 32C tox inconclusive, Imprint erasure -5%[10.9 µM], IkB signaling inconclusive and p53ts 39C kill 13µM*.
`CCN(CC)CCCC(C)Nc1c2ccc(Cl)cc2nc2ccc(OC)cc12` (stereo not drawn) gave p53ts 32C tox 5µM*, Imprint erasure -38% and p53ts 39C kill 10µM*.
Screening O=C(Cc1cc(=O)[nH]c(=O)[nH]1)NCCN1CCOCC1 returned p53ts 32C tox 13µM*, Imprint erasure -50%, IkB signaling 1% and p53ts 39C kill inconclusive.
`N#C/C(=C\c1ccc(-c2ccc(F)cc2F)o1)c1nc2ccccc2[nH]1` gave p53ts 32C tox 16µM*, Imprint erasure -13%[10.9 µM], IkB signaling -11% and p53ts 39C kill 6.3µM*.
O=C(Nc1nc2ccccc2[nH]1)c1ccccc1F was read as p53ts 32C tox 1.3µM*, Imprint erasure -95%, IkB signaling inconclusive and p53ts 39C kill 1.6µM*.
`Cc1ccccc1CSc1ccc(-c2cccs2)nn1` gave p53ts 32C tox inconclusive, Imprint erasure -13%[10.9 µM], IkB signaling -1% and p53ts 39C kill 11µM*.
CCCCN1C(=O)c2[nH]nc(-c3ccccc3O)c2C1c1ccc(OCc2ccccc2)c(OC)c1 (stereo not drawn) was read as p53ts 32C tox 25%, Imprint erasure -11%[10.9 µM], IkB signaling inconclusive and p53ts 39C kill -11%.
Cc1nc2ncnn2c(N2CCN(C(c3ccccc3)c3ccccc3)CC2)c1C was read as p53ts 32C tox inconclusive, Imprint erasure -41%, IkB signaling inconclusive and p53ts 39C kill 20µM*.
COc1ccc(-c2cn3c(n2)sc2cc(C(=O)Nc4ccc(C)cc4C)ccc23)cc1 was read as p53ts 32C tox 3%, Imprint erasure -14%[10.9 µM], IkB signaling -1% and p53ts 39C kill -5%.
Screening Cc1ccc(CCNC(=O)c2ccc3c(c2)nc2n3CCOC2)cc1 returned p53ts 32C tox -10%, Imprint erasure 12%[10.9 µM], IkB signaling 0% and p53ts 39C kill -17%.
Screening O=C(CSc1ncc(-c2ccc(Cl)cc2)[nH]1)Nc1ccccc1F returned p53ts 32C tox 6%, Imprint erasure -9%[10.9 µM], IkB signaling 8% and p53ts 39C kill inconclusive.
`Nc1nnc(CC(=O)N/N=C\c2cc([N+](=O)[O-])ccc2O)s1` gave p53ts 39C kill 8%.

Compound activity: PubChem BioAssay, National Center for Advancing Translational Sciences (NCATS)
